Assay results published in PubChem BioAssay (NCATS).
Records with an inconclusive call do not appear. Unmarked numbers belong to inactive results. The source made the active and inactive calls. The call rests on the fitted dose curve; in most records, active means well fitted inhibition curve with a large enough effect in the repeat runs; inconclusive means weak or mixed curves; inactive means no such curve, though single readings can be large or run the other way.

biological target: Cytochrome P450 2C9 (Homo sapiens) (UniProt P11712); assay: Cytochrome P450 family 2 subfamily C member 9 (CYP2C9) small molecule antagonists: luciferase biochemical (cell-free) qHTS assay (AID 1645842); details: P450-Glo CYP2C9 enzyme assay, luciferin luminescence; series mostly up to 57.4 µM; activity change, negative = inhibition: at the top concentration; further: nearly all actives have a fitted effect of over 55% in size
Sequence (P11712 whole entry, looked up): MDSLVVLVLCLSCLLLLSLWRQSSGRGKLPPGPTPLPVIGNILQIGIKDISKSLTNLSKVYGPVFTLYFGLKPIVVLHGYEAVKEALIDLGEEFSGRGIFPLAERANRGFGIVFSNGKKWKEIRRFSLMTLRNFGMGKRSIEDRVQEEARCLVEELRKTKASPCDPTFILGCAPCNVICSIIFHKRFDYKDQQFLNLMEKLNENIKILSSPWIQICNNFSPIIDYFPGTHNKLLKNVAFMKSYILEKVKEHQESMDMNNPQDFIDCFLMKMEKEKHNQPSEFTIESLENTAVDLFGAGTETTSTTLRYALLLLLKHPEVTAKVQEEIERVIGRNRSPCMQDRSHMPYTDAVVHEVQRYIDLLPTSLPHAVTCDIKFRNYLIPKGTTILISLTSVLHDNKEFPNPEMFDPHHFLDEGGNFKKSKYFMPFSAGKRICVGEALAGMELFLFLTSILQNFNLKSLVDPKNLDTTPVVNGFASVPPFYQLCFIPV
Procedure, shortened: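 Luminescence, after 20 min with luciferin detection reagent, reflected CYP2C9 turnover during a 1 h NADPH-driven reaction at 37C. Enzyme-substrate mix contained 0.4% bovine serum albumin and was preincubated with compound 10 min at room temperature.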
On the % scale 0 is the no-effect control and ±100 the full control effect; potency means the concentration at half of the fitted maximal effect.

SMILES	Potency	activity change, negative = inhibition [%]
CNC(=O)c1ccc(CSc2nc3ccncc3n2Cc2ccc(C)cc2)cc1	7.56 µM (active)	
COc1cccc(-c2cc(F)ccc2[C@H]2Cc3nc(N)nc(C)c3C(=O)N2)n1	6.74 µM (active)	
NCC1OC(OC2C(N)CC(N)C(OC3OC(CO)C(O)C(N)C3O)C2O)C(N)CC1O (stereo not given)		19.4
COc1ccc(NC(=O)c2cnc[nH]2)cc1S(=O)(=O)Nc1ccc(Br)cc1	10.7 µM (active)	
COc1ccccc1NC(=O)CSc1nc(-c2ccc(C(C)(C)C)cc2)c(C#N)c(=O)[nH]1	0.756 µM (active)	
COc1ccc(CC(=O)NCC(c2cccs2)S(=O)(=O)c2ccc(Cl)cc2)cc1 (stereo not given)	2.39 µM (active)	
COc1ccccc1Nc1nc(-c2ccccc2F)nc2ccccc12	12 µM (active)	
O=c1[nH]c2ccc(S(=O)(=O)Nc3cc(Cl)ccc3O)cc2o1	9.52 µM (active)	
COc1ccc(C(=O)NC(c2ccccc2Cl)c2cc(Cl)c3cccnc3c2O)cc1 (stereo not given)	6.01 µM (active)	
CCOc1cc(C(Nc2cc(C)ccn2)c2ccc3cccnc3c2O)ccc1OC (stereo not given)	12.6 µM (active)	
COc1ccccc1NC(=O)CSc1oc(-c2cccs2)nc1S(=O)(=O)c1ccc(Br)cc1	0.425 µM (active)	
CC1(C#N)CCN(c2c(C(=O)N3CCN(C(=O)C4CC4)CC3)cnc3c(F)cc(F)cc23)CC1	12 µM (active)	
C=CCNCCCCCC[N+](C)(C)C		2.27
COc1cccc(CNCc2cccn2-c2nnc(N3CCN(c4ccccc4)CC3)s2)c1	9.52 µM (active)	
COc1ccc(-c2cn3cccnc3n2)cc1NC(=O)c1cc(C)cc(C)c1	4.77 µM (active)	
